Results filed as inconclusive are left out. The source made the active and inactive calls. How the source made its calls, unless noted: active means hit-call score of the fitted dose curve at least 0.9, where 1 is the maximum; inactive means score below 0.9.
Test: CCTE_Shafer_MEA_acute_spike_number: CCTE's Neural Acute Assay for Total Number of Spikes, Shafer Lab (AID 2284008);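 on AC50: curve fitted for decrease in spike count so AC50 reflects inhibitors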
Outline: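 Rat cortical cultures, DIV 13/15, 37 C. 40 min baseline rec, cpd 0.03-40 uM, 40 min post-dose rec. Band-pass 300-5000 Hz, spike threshold 8x rms; % change in spike count per well, DMSO neg ctrl, loss-of-signal fit.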

**Q.** For `O=C(O)c1nc(Cl)ccc1Cl`, which outcome is on record?
**A.** inactive

**Q.** Which AC50 does the source give for `COC(=O)N(OC)c1ccccc1COc1ccn(-c2ccc(Cl)cc2)n1` here?
**A.** 78.1 nM (active)

**Q.** For `Fc1ccc(Oc2ccnc3cc(Cl)cc(Cl)c23)cc1`, which outcome is on record?
**A.** inactive

Test: CCTE_Shafer_MEA_acute_firing_rate_mean: CCTE's Neural Acute Assay for Mean Firing Rate, Shafer Lab (AID 2284009);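 further: analyzed for loss of signal so actives lower firing rate relative to DMSO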
Outline: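 Rat cortical neuron cultures matured to DIV 13 or 15, equilibrated 20 min at 37 C, then recorded 40 min for baseline. Compound (0.03-40 uM) added and a further 40 min recorded; percent change in mean firing rate calculated per well.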

**Q.** With `O=C(O)c1nc(Cl)ccc1Cl` as the molecule, how does the outcome read?
**A.** inactive

**Q.** For `COC(=O)N(OC)c1ccccc1COc1ccn(-c2ccc(Cl)cc2)n1`, which AC50 is on record?
**A.** 78.3 nM (active)

**Q.** Which outcome does the source give for `Fc1ccc(Oc2ccnc3cc(Cl)cc(Cl)c23)cc1` here?
**A.** inactive

Test: CCTE_Harrill_HTTr_Viability_MCF7: CCTE's 6-hour Cell Viability Assessment for the High-Throughput Transcriptomics (HTTr) Platform, in MCF-7 cells cultured in DMEM + 10% fetal bovine serum, Harrill Lab (AID 2284010)
Outline: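 PI exclusion, high-content imaging; 8-pt dilution series, 6 h exposure; bidirectional fit vs DMSO (neg. ctrl/baseline); gain of signal = loss of membrane integrity.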

**Q.** With `C=CC1(C)OC(=O)N(c2cc(Cl)cc(Cl)c2)C1=O` (centres undefined) as the molecule, how does the outcome read?
**A.** inactive

**Q.** For `CCON=C(CC)C1=C(O)CC(c2c(C)cc(C)cc2C)CC1=O` (centres undefined), which outcome is on record?
**A.** inactive

**Q.** For `CC1=C(C(=O)Nc2ccccc2)SCCO1`, which outcome is on record?
**A.** inactive

**Q.** With `O=C(O)COc1nc(Cl)c(Cl)cc1Cl` as the molecule, how does the outcome read?
**A.** inactive

**Q.** With `CCOC(=O)CC(SP(=S)(OC)OC)C(=O)OCC` (centres undefined) as the molecule, how does the outcome read?
**A.** inactive

**Q.** For `COc1cnc(OC)n2nc(NS(=O)(=O)c3c(OCC(F)F)cccc3C(F)(F)F)nc12`, which outcome is on record?
**A.** inactive

**Q.** For `CCCCNC(=O)n1c(NC(=O)OC)nc2ccccc21`, which outcome is on record?
**A.** inactive

**Q.** Which outcome does the source give for `O=C(Nc1ccccc1)Nc1ccnc(Cl)c1` here?
**A.** inactive

**Q.** For `O=C(O)c1nc(Cl)ccc1Cl`, which outcome is on record?
**A.** inactive

**Q.** With `CCOc1cc(Oc2ccc(C(F)(F)F)cc2Cl)ccc1[N+](=O)[O-]` as the molecule, how does the outcome read?
**A.** inactive

**Q.** With `CCOC(=O)C(Cl)Cc1cc(-n2nc(C)n(C(F)F)c2=O)c(F)cc1Cl` (centres undefined) as the molecule, how does the outcome read?
**A.** inactive

**Q.** Which outcome does the source give for `COC(=O)N(OC)c1ccccc1COc1ccn(-c2ccc(Cl)cc2)n1` here?
**A.** inactive

**Q.** Which outcome does the source give for `COC(=O)c1ccccc1C(=O)OC` here?
**A.** inactive

**Q.** For `CCCCC(CC)COC(=O)c1ccccc1C(=O)OCC(CC)CCCC` (centres undefined), which outcome is on record?
**A.** inactive

**Q.** For `CCc1nn(C)c(C(=O)NCc2ccc(C(C)(C)C)cc2)c1Cl`, which outcome is on record?
**A.** inactive

**Q.** With `CCNc1nc(Cl)nc(NCC)n1` as the molecule, how does the outcome read?
**A.** inactive

**Q.** Which outcome does the source give for `CNC(=S)S` here?
**A.** inactive

**Q.** With `Cc1cc(Cl)ccc1OCC(=O)O` as the molecule, how does the outcome read?
**A.** inactive

**Q.** For `CN(C)C(=S)SSC(=S)N(C)C`, which outcome is on record?
**A.** inactive

**Q.** For `COc1nc(NC(C)C)nc(NC(C)C)n1`, which outcome is on record?
**A.** inactive

**Q.** Which outcome does the source give for `CC(C)C1(C)N=C(c2nc3ccccc3cc2C(=O)O)NC1=O` (centres undefined) here?
**A.** inactive

**Q.** For `COC(=O)C=C(C)OP(=O)(OC)OC`, which outcome is on record?
**A.** inactive

**Q.** For `CCCCOC(=O)c1ccccc1C(=O)OCCCC`, which outcome is on record?
**A.** inactive

**Q.** For `Fc1ccc(Oc2ccnc3cc(Cl)cc(Cl)c23)cc1`, which outcome is on record?
**A.** inactive

**Q.** Which outcome does the source give for `Oc1ccccc1-c1ccccc1` here?
**A.** inactive

**Q.** With `N#Cc1cc(Br)c(O)c(Br)c1` as the molecule, how does the outcome read?
**A.** inactive

Test: CCTE_Harrill_HTTr_Apoptosis_MCF7: CCTE's 6-hour Apoptosis Assessment for the High-Throughput Transcriptomics (HTTr) Platform, in MCF-7 cells cultured in DMEM + 10% fetal bovine serum, Harrill Lab (AID 2284011)
Outline: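 Read-out: CellEvent Caspase 3/7 Green signal by high content imaging, gain-of-signal indicating apoptosis. MCF-7 cells, DMEM + 10% FBS, eight-point dilution series, 6 h exposure. Curves fitted bidirectionally relative to DMSO negative control.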

**Q.** For `C=CC1(C)OC(=O)N(c2cc(Cl)cc(Cl)c2)C1=O` (centres undefined), which outcome is on record?
**A.** inactive

**Q.** Which outcome does the source give for `CCON=C(CC)C1=C(O)CC(c2c(C)cc(C)cc2C)CC1=O` (centres undefined) here?
**A.** inactive

**Q.** Which outcome does the source give for `CC1=C(C(=O)Nc2ccccc2)SCCO1` here?
**A.** inactive

**Q.** Which outcome does the source give for `O=C(O)COc1nc(Cl)c(Cl)cc1Cl` here?
**A.** inactive

**Q.** Which outcome does the source give for `CCOC(=O)CC(SP(=S)(OC)OC)C(=O)OCC` (centres undefined) here?
**A.** inactive

**Q.** With `COc1cnc(OC)n2nc(NS(=O)(=O)c3c(OCC(F)F)cccc3C(F)(F)F)nc12` as the molecule, how does the outcome read?
**A.** inactive

**Q.** Which outcome does the source give for `CCCCNC(=O)n1c(NC(=O)OC)nc2ccccc21` here?
**A.** inactive

**Q.** For `O=C(Nc1ccccc1)Nc1ccnc(Cl)c1`, which outcome is on record?
**A.** inactive

**Q.** Which outcome does the source give for `O=C(O)c1nc(Cl)ccc1Cl` here?
**A.** inactive

**Q.** Which outcome does the source give for `CCOc1cc(Oc2ccc(C(F)(F)F)cc2Cl)ccc1[N+](=O)[O-]` here?
**A.** inactive

**Q.** With `CCOC(=O)C(Cl)Cc1cc(-n2nc(C)n(C(F)F)c2=O)c(F)cc1Cl` (centres undefined) as the molecule, how does the outcome read?
**A.** inactive

**Q.** Which outcome does the source give for `COC(=O)N(OC)c1ccccc1COc1ccn(-c2ccc(Cl)cc2)n1` here?
**A.** inactive

**Q.** For `COC(=O)c1ccccc1C(=O)OC`, which outcome is on record?
**A.** inactive

**Q.** With `CCCCC(CC)COC(=O)c1ccccc1C(=O)OCC(CC)CCCC` (centres undefined) as the molecule, how does the outcome read?
**A.** inactive

**Q.** For `CCc1nn(C)c(C(=O)NCc2ccc(C(C)(C)C)cc2)c1Cl`, which outcome is on record?
**A.** inactive

**Q.** With `CCNc1nc(Cl)nc(NCC)n1` as the molecule, how does the outcome read?
**A.** inactive

**Q.** Which outcome does the source give for `CNC(=S)S` here?
**A.** inactive

**Q.** For `Cc1cc(Cl)ccc1OCC(=O)O`, which outcome is on record?
**A.** inactive

**Q.** Which outcome does the source give for `CN(C)C(=S)SSC(=S)N(C)C` here?
**A.** inactive

**Q.** Which outcome does the source give for `COc1nc(NC(C)C)nc(NC(C)C)n1` here?
**A.** inactive

**Q.** With `CC(C)C1(C)N=C(c2nc3ccccc3cc2C(=O)O)NC1=O` (centres undefined) as the molecule, how does the outcome read?
**A.** inactive

**Q.** With `COC(=O)C=C(C)OP(=O)(OC)OC` as the molecule, how does the outcome read?
**A.** inactive

**Q.** For `CCCCOC(=O)c1ccccc1C(=O)OCCCC`, which outcome is on record?
**A.** inactive

**Q.** Which outcome does the source give for `Fc1ccc(Oc2ccnc3cc(Cl)cc(Cl)c23)cc1` here?
**A.** inactive

**Q.** Which outcome does the source give for `Oc1ccccc1-c1ccccc1` here?
**A.** inactive

**Q.** Which outcome does the source give for `N#Cc1cc(Br)c(O)c(Br)c1` here?
**A.** inactive

Test: CCTE_Harrill_HTTr_CellCount_MCF7: CCTE's Cell Proliferation Assessment for the High-Throughput Transcriptomics (HTTr) Platform, Harrill Lab (AID 2284012; active means hit-call score of the fitted dose curve at least 0.9, where 1 is the maximum;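 further: count of Hoechst-stained nuclei per well by high-content imaging in MCF-7 cells; cells exposed to compound for six hours; intended direction is loss of nuclei count meaning fewer cells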)
Outline: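 Readout: Hoechst nuclear count by high-content imaging. MCF-7, 8-point dilution series, 6 h exposure. Bidirectional fit vs DMSO baseline.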

**Q.** With `C=CC1(C)OC(=O)N(c2cc(Cl)cc(Cl)c2)C1=O` (centres undefined) as the molecule, how does the outcome read?
**A.** inactive

**Q.** With `CC1=C(C(=O)Nc2ccccc2)SCCO1` as the molecule, how does the outcome read?
**A.** inactive

**Q.** Which outcome does the source give for `O=C(O)COc1nc(Cl)c(Cl)cc1Cl` here?
**A.** inactive

**Q.** Which outcome does the source give for `CCOC(=O)CC(SP(=S)(OC)OC)C(=O)OCC` (centres undefined) here?
**A.** inactive

**Q.** Which outcome does the source give for `COc1cnc(OC)n2nc(NS(=O)(=O)c3c(OCC(F)F)cccc3C(F)(F)F)nc12` here?
**A.** inactive

**Q.** With `CCCCNC(=O)n1c(NC(=O)OC)nc2ccccc21` as the molecule, how does the outcome read?
**A.** inactive

**Q.** For `O=C(Nc1ccccc1)Nc1ccnc(Cl)c1`, which outcome is on record?
**A.** inactive

**Q.** Which outcome does the source give for `CCOc1cc(Oc2ccc(C(F)(F)F)cc2Cl)ccc1[N+](=O)[O-]` here?
**A.** inactive

**Q.** For `CCOC(=O)C(Cl)Cc1cc(-n2nc(C)n(C(F)F)c2=O)c(F)cc1Cl` (centres undefined), which outcome is on record?
**A.** inactive

**Q.** For `CCCCC(CC)COC(=O)c1ccccc1C(=O)OCC(CC)CCCC` (centres undefined), which outcome is on record?
**A.** inactive

**Q.** For `CCNc1nc(Cl)nc(NCC)n1`, which outcome is on record?
**A.** inactive

**Q.** Which outcome does the source give for `CNC(=S)S` here?
**A.** inactive

**Q.** For `CN(C)C(=S)SSC(=S)N(C)C`, which outcome is on record?
**A.** inactive

**Q.** Which outcome does the source give for `COC(=O)C=C(C)OP(=O)(OC)OC` here?
**A.** inactive

**Q.** For `Oc1ccccc1-c1ccccc1`, which outcome is on record?
**A.** inactive

**Q.** For `N#Cc1cc(Br)c(O)c(Br)c1`, which outcome is on record?
**A.** inactive
